The sample as a whole holds a higher share of hits than the screen did.
ST2 inh: IL1RL1 inhibition; AlphaLISA ST2-Fc/biotin-IL-33 interaction, 1 h; inhibition, % for hits at 17 µM; 78,000 tested, 2.3% active; in the data active means inhibition above about 30%
Target sequence (Q01638 whole entry, looked up): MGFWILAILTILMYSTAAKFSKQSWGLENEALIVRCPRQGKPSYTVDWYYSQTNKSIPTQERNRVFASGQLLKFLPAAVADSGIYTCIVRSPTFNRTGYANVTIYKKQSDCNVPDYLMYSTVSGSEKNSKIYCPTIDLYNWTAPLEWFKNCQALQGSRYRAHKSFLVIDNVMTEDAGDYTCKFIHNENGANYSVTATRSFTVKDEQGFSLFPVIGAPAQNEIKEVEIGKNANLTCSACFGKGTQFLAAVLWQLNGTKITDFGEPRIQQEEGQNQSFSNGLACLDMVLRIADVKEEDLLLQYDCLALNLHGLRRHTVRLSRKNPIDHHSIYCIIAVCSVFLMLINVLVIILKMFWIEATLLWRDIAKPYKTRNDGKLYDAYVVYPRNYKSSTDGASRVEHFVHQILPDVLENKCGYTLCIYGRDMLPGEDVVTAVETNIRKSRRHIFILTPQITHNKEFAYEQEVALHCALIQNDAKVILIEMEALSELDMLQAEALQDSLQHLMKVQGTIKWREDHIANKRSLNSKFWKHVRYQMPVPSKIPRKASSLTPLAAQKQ
Each line names hits and unclear results; the compound was inactive in the other large screens; ! = not active in a repeat.

CCc1cc2c(=O)c(-c3nc4ccccc4s3)coc2cc1OC	none
CCOc1ccccc1NC(=O)c1cc2cc3ccc(OC)cc3nc2o1	none
CN(C)c1ccc(CN2CCc3ccccc3C2)cc1	ST2 inh 31%
CCC(C)n1c(=N)c(C(=O)NC2CCCC2)cc2c(=O)n3ccccc3nc21 (stereo not drawn)	none
O=C(Nc1ccc(F)c(Cl)c1)c1cnc2n(c1=O)CCS2	none
O=C(CN(c1ccc(Cl)c(Cl)c1)S(=O)(=O)c1ccccc1)N1CCOCC1	none
Cc1cc(-c2cc(N)nc3[nH]ccc23)cnc1N	none
CC(=O)Nc1ccc(Nc2nc(C)cc(Nc3ccccc3)n2)cc1	none
Cc1cccc(C2=N/C(=C\c3cccc([N+](=O)[O-])c3)C(=O)O2)c1	none
CCOc1ccc2sc(C=NC3CCCCC3)c(O)c2c1	ST2 inh 41.0%
CCn1c(=O)c(-c2ccc3ccccc3n2)cc2cc(Br)ccc21	ST2 inh 36.0%
CCc1cc(C(=O)N(CC)Cc2cnn(C)c2)cs1	none
Nc1cc(NCCCC(=O)O)ccc1[N+](=O)[O-]	none
Cc1cc(C)n(-c2nc(-c3ccccc3)cc(-c3ccccc3O)n2)n1	none
CN1C(=O)C(O)(CC(=O)c2cccc([N+](=O)[O-])c2)c2ccccc21 (stereo not drawn)	none
COc1ccc(CNc2oc(COc3ccc(OC)cc3)nc2C#N)cc1	none
Nc1nonc1-c1noc(COc2ccc(F)cc2)n1	none
CCO[C@H]1COC[C@@H]1NC1CCN(C(=O)c2ccccc2)CC1	none
COc1cccc(CNc2ccc3c(c2)ncn3C)c1O	none
CCCCn1cnc2c(cnn2-c2ccc(Cl)cc2)c1=O	ST2 inh 30.0%
COc1ccc(-c2cc3c(n(C)c2=O)CCN(C(=O)C2CCCO2)C3)c2ccc(C)nc12 (stereo not drawn)	none
NC(=O)c1ccc(C(=O)c2ccc([N+](=O)[O-])cc2)cc1	none
CC(C)COc1ccc2c(c1)c1c3c(nccn32)CCC1	ST2 inh 38%
COc1ccc(-c2nnc([C@H]3CCN(CCCc4ccccc4)C3)o2)cc1	none
O=C(NC1CCCC1)c1cc(-c2cccs2)on1	none
CCSc1nc(CC(=O)NCc2sc(C)nc2CC)cs1	ST2 inh 31%
O=C(Nn1cnnc1)c1ccc(Br)o1	none
CCNc1ccnc(-c2cccc3[nH]ccc23)n1	none
CCCn1cnc2c1CN(C(=O)c1ccccc1)[C@H](C(=O)OC)C2	none
O=C(/C=C/c1ccc(-c2ccc([N+](=O)[O-])cc2Cl)o1)c1ccco1	none
Cc1ccc(Cl)cc1N1CCN(C(=O)C(NS(=O)(=O)c2cccs2)C(C)C)CC1 (stereo not drawn)	none
O=C(Nc1ccccc1C(=O)O)c1ccc(S(=O)(=O)N2CCCCC2)cc1	none
CCOc1ccc2c(=O)c(-c3nc4ccccc4s3)coc2c1	ST2 inh 30%
Cc1cc([N+](=O)[O-])nn1CCCC(=O)Nc1c(Cl)cccc1Cl	none
COc1ccc(CC(=O)Nc2cccc(F)c2)cc1	none
Cn1c(=O)c2c(nc(N3CCCC3)n2Cc2ccc(F)cc2)n(C)c1=O	none
O=C(NCc1ccco1)c1ccc2c(c1)N(Cc1ccc(Cl)cc1)C(=O)CS2	none
CC(=O)Oc1ccc(N2C(=O)C3C4c5ccccc5C(C)(c5ccccc54)C3C2=O)cc1 (stereo not drawn)	none
CN(C)c1ccc(/C=c2\sc3nnc(-c4ccccc4Cl)n3c2=O)cc1	none
CCn1c(=O)ccc2cc(OC)ccc21	ST2 inh 31%
N#Cc1ccccc1N=Cc1cc2c(cc1[N+](=O)[O-])OCO2	none
CC(C)C1NC(=O)CNC(=O)C2CCCN2C(=O)C(Cc2c[nH]c3ccccc23)NC(=O)CNC(=O)C(C(O)c2ccc(O)cc2)NC(=O)CNC1=O (stereo not drawn)	none
Oc1c(C=NCc2ccc(F)cc2)[nH]c2ccc(Br)c(Cl)c12	ST2 inh 39.0%
C[C@@H](NC(=O)/C(C#N)=C/c1ccc(O)c(O)c1)c1ccccc1	ST2 inh 58%
Cc1ccccc1C1=N/C(=C\c2ccc([N+](=O)[O-])cc2)C(=O)O1	none
CCn1cc(C(=O)NC2CCCCC2)c(=O)c2cc(S(=O)(=O)N(C)C3CCCCC3)ccc21	none
O=C(NCCCc1ccccc1)C1CC12CCN(C(=O)c1cccc(-c3ccccc3F)c1)CC2 (stereo not drawn)	none
Cc1ccc(-c2noc(CCC(=O)Nc3ccc4c(c3)OCO4)n2)cc1	none
Cc1cccc(NS(=O)(=O)c2ccc(Cl)cc2)c1	none
COc1ccc2cnn(-c3nc4ccccc4[nH]3)c(=O)c2c1OC	none
O=C1N=c2ccc(F)cc2=C1c1sc(Nc2ccc(F)cc2)nc1O	ST2 inh 48.0%
OCCN(Cc1ccccc1)Cc1ccccc1	none
CCOc1ccccc1/C=C(\C#N)c1nc(-c2ccc([N+](=O)[O-])cc2)cs1	none
Cc1sc2c(c1C)c(=O)n(CCc1ccccc1)c(=O)n2Cc1cccnc1	none
COc1ccc2c(c1)c(C(=O)CN1CCOCC1)c(C)n2C	none
Cc1cc(-c2cc(NC3CCNCC3)nc3[nH]ccc23)c(=O)[nH]c1C	ST2 inh 38%
O=C(O)CCC(=O)Nc1ccc(C(=O)O)cc1	none
COc1cc(/C=C/c2c([N+](=O)[O-])c(=O)n(C)c(=O)n2C)ccc1OCc1ccccc1	none
C/C(=C\c1ccc(-c2ccc(Cl)c(C(=O)O)c2)o1)[N+](=O)[O-]	ST2 inh 32%
O=S(=O)(Nc1ccc(F)cc1Cl)c1cccc2cccnc12	none
Cc1ccnc(Nc2nc(-c3ccccn3)cs2)c1	none
COc1ccc(O)c(C(=O)CC(=O)c2ccccc2)c1	ST2 inh 32%
Nc1c(Oc2ccccc2)c(Oc2ccccc2)c(N)c2c1C(=O)c1ccccc1C2=O	ST2 inh 92%
Cc1nc2ccccc2nc(C)c1=NOCc1ccccc1Cl	none
Cc1ccc(NC(=O)c2cccc(S(=O)(=O)N3CCCCC3)c2)cc1	none
COc1ccc(OC)c(CNc2ccc3c(c2)ncn3C)c1	ST2 inh 36.0%!
Nc1nc(N)nc(-c2ccc(Oc3ccccc3)cc2)n1	none
COc1cc(OC)c(C=Nc2cc([N+](=O)[O-])ccc2C)cc1Br	none
Cc1ccc(NC(=O)COc2ccccc2)cc1	none
COC(=O)C1CCN(C(=O)c2cc(Cn3ccc4ccccc43)[nH]n2)CC1	none
C=CCNc1nc2ccccn2c(=O)c1/C=C1\SC(=O)N(CCC)C1=O	none
CCCCn1cnc2cc(NCc3ccc(Br)cc3)ccc21	none
CCn1c(-c2ccc(S(=O)(=O)N3CCCCC3)cc2)csc1=Nc1ccccc1OC	ST2 inh 61.0%
COc1ccc(Nc2nc3ccc(F)cc3s2)cc1	none
Cn1c(=O)c2c(nc(Br)n2Cc2ccc(F)cc2)n(C)c1=O	none
COc1ccc2nc3oc(C(=O)NCCC(C)C)cc3cc2c1	none
C=CCc1cccc(C)c1OCCCn1ccnc1	none
O=C(O)CCC(=O)Nc1ccc(I)cc1	none
CCN(CC)c1ccc(/C=C2\N=C(SC)SC2=O)cc1	ST2 inh 63%
O=C(O)COCC(=O)N1CC[C@H](c2nc3ccccc3[nH]2)C1	none

Bioassay records as filed in PubChem.
